Compound activity: PubChem BioAssay, National Center for Advancing Translational Sciences (NCATS)
TDP1 block: inhibitors of human tyrosyl-DNA phosphodiesterase TDP1; actives 0.28% (n = 350,000); Potency, µM (doses to about 130 µM), for inactives: at the highest dose activity change, negative = inhibition, hits mostly inhibitors; AID 485290; Q9NUW8; recombinant TDP1, AlphaScreen DNA substrate cleavage; also: nearly all actives have a fitted effect of over 40% in size
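AlphaScreen read-out: signal falls as enzyme removes the 3' tyrosine-FITC from a 5'-biotinylated DNA oligo (15 nM, 5 min, RT). Enzyme was E. coli-made recombinant Tdp1 at 1 nM, exposed to compound for 15 min beforehand; beads 10 ug/ml, 10 min.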
TDP1 cell noCPT: qHTS for Inhibitors of human tyrosyl-DNA phosphodiesterase 1 (TDP1): qHTS in cells in absence of CPT | DT40 Tdp1-/- hTDP1 cells, no CPT, ATP luminescence, 48 h | Potency, µM (titrated, usually from 46.2 µM), for inactives: at the highest dose activity change, negative = growth inhibition, actives largely listed as inhibitors | actives 15% (n = 420,000); also: nearly all actives have a fitted effect of over 55% in size
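Seeded 400 DT40-hTDP1 cells/well (vehicle DMSO, no 20 nM CPT); pinned compounds; ≥48 hr at 37 °C; CellTiter-Glo luminescence as viability measure.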
VDR inh: blocks the human vitamin D receptor; P11473; VDR-SRC2-3 peptide fluorescence polarization, 2 h; Potency, µM, inactives show max response, negative = inhibition, hits mostly inhibitors; actives 0.93% (n = 400,000); AID 504847
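Two reagent solutions held at 4 deg C in the dark were dispensed, compounds pinned at 23 nl, and the mixture incubated 2 h at room temperature. Read-out: fluorescence polarization of VDR–SRC2-3 peptide binding.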
TDP1 cell CPT: growth inhibition of DT40 Tdp1-/-;hTDP1 cells with camptothecin (screen for TDP1 inhibitors) | Potency, µM (highest dose often 46.2 µM), for inactives: at the top dose activity change, negative = growth inhibition, hits mostly inhibitors | chicken DT40 Tdp1-/-;hTDP1 cells + 20 nM CPT, ATP luminescence, 48 h | actives 12% (n = 420,000); also: nearly all actives have a fitted effect of over 55% in size
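Chicken DT40 Tdp1-/- cells stably complemented with human TDP1 were seeded at 400 cells/well in medium containing 20 nM camptothecin, exposed to pin-transferred compounds, and grown at 37 °C for at least 48 hr. Viability was read as ATP luminescence.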
KAT2A inh: blocks human GCN5L2 histone acetyltransferase | GCN5L2 HAT assay, ThioGlo1 CoA-SH fluorescence | Potency, µM (top dose mostly 58.9 µM), for the others: top-dose activity change, negative = inhibition, actives largely listed as inhibitors | actives 0.21% (n = 390,000) | AID 504327
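Compounds, pin-transferred from DMSO stocks, meet 20nM GCN5L2 for 15 min before the reaction begins with H3(1-25) peptide (75uM) and acetyl-CoA (70uM). Thiol-reactive ThioGlo1 reports CoA release over 20 min at room temperature.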
PLK1 PBD block: PLK1 (human) polo-box domain binding inhibition; P53350; Plk1 PBD binding of FITC phosphopeptide, fluorescence polarization; Potency, µM, inactives show max response, negative = inhibition, usual class: inhibitors; actives 2.8% (n = 360,000); AID 720504; also: series mostly up to about 57 µM; nearly all actives have a fitted effect of over 65% in size
Target sequence (P53350 whole entry, looked up, the tested form may be a part): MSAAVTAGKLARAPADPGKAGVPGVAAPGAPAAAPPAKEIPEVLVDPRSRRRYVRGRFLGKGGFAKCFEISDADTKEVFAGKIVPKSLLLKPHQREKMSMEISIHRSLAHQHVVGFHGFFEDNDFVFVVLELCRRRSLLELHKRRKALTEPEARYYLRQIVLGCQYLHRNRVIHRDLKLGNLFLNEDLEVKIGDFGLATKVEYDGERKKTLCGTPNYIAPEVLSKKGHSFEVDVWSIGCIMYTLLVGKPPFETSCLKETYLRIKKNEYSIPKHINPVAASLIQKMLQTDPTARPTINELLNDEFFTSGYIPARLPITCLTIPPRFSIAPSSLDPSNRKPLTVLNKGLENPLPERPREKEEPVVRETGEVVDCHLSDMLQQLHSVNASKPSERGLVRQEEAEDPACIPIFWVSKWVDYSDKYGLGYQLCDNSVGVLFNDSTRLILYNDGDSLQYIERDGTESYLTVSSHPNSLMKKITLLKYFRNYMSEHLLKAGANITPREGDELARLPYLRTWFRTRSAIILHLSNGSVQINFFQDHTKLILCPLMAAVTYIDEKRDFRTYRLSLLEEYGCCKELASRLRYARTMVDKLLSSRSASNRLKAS
Active calls of the source: *; ? = inconclusive; · = no result shown; [ ] = another dose, or the depositor's remark. In the library only some 18% were active in any assay of this set; here they are far more common. Calls follow the shape of the dose curve; as a rule, active = well fitted curve in the direction sought with a large enough effect; inconclusive = small, poorly fitted or top-dose-only effect, or another doubt; inactive = no such curve, though single readings can be large; an effect the other way counts as inactive or inconclusive. % is scaled to controls: 0 for no effect and ±100 for the full control effect; potency is read from the fitted curve at half-maximal effect.

SMILES	TDP1 block	TDP1 cell noCPT	VDR inh	TDP1 cell CPT	KAT2A inh	PLK1 PBD block
Nc1sc(Cc2ccccc2)cc1C(=O)c1c(-c2ccccc2)[nH]c2ccccc12	·	4.6µM*	·	3.7µM*	·	19µM*
Cc1cc(NC(=O)c2ccc(-c3ccccc3F)o2)no1	6%	18µM*	-1%	?	-10%	-11%
Cc1ccc(S(=O)(=O)N2CCN(C(=O)c3ccc(-n4cncn4)c([N+](=O)[O-])c3)CC2)c(C)c1	·	?	·	?	·	-4%
CCOC(=O)Nc1c(C(=O)OC)[nH]c2cc(OC)ccc12	-3%	21µM*	-7%	?	-4%	-8%
COc1ccc(-c2nc3sc(CCNC(=O)Cc4ccc(Cl)cc4)c(C)n3n2)cc1	3%	?	3%	?	-3%	·
Cc1noc(C)c1-c1ccc2ncnc(NCc3cc(F)cc(F)c3)c2c1	4%	·	·	·	·	·
COc1cc(OC)cc(C(=O)Nc2nc(-c3ccccc3)c(-c3ccccc3)o2)c1	8%	10µM*	5%	7.3µM*	-10%	-4%
Cc1cc(C)c(NC(=O)Cn2ccn(-c3cccc(Cl)c3)c(=O)c2=O)c(C)c1	-10%	?	8%	?	-4%	·
O=S(=O)([N-]c1nc2ccccc2nc1-[n+]1ccc(-c2ccncc2)cc1)c1ccccc1	4%	12%	8%	10%	1%	17µM*
COc1cc(-c2nnc(COC(=O)c3c4c(nc5ccccc35)CCCC4)o2)cc(OC)c1OC	4%	·	·	·	11%	·
CCOc1ccc(S(=O)(=O)N(CC(=O)NCCSc2ccccc2)c2ccccc2)cc1	·	-1%	-6%	0%	-2%	·
Cc1cc(NC(=O)c2cccc(C(=O)Nc3cc(C)on3)n2)no1	2%	0.65µM*	22%	0.18µM*	-15%	-9%
O=C(COC(=O)c1cccnc1Cl)c1ccc(F)cc1	-5%	?	12%	-8%	-4%	-1%
Cc1ccc(SC2=C(Sc3ccc(C)cc3)C(=O)c3ccccc3C2=O)cc1	12%	1µM*	?	0.92µM*	3%	1.7µM*
Cc1ccc(-c2c(C#N)c(N)nc3c2CCCC3)o1	-1%	7%	2%	-14%	-21%	0%
CCc1ccc(NC(=O)c2cc(S(=O)(=O)NC3CCCC3)ccc2F)cc1	5%	16µM*	9%	13µM*	-2%	·
COc1cc2ccccc2cc1C(=O)N1CCN(C(C)=O)CC1	1%	0%	-1%	16%	-3%	-9%
O=C(COc1nsnc1N1CCOCC1)N/N=C/c1ccccc1O	3%	2.6µM*	-17%	4.6µM*	-4%	5%
Oc1ccc(Cl)cc1CN1CCOc2c(O)cc(-c3nc4ccccc4s3)cc2C1	·	?	·	-14%[9.04 µM]	·	·
Cc1ccc(Cc2c(-c3cccc(Cl)c3)nc3cc(C)c(Br)c(C)n23)cc1	·	?	·	-43%	·	-4%
Cc1ccc(NS(=O)(=O)c2ccc(-n3cccn3)cc2)cc1Cl	3%	?	15%	?	-7%	-4%
COc1ccc(CNC(=O)c2c(O)nc3c(C)cccn3c2=O)cc1	1%	12µM*	-2%	?	-3%	·
CN(c1ccccc1)C1CCCCC1NS(=O)(=O)c1ccc(Cl)cc1 (centres undefined)	0%	23µM*	-9%	?	-12%	2%
CC(C)CC1C(=O)N(Cc2cn(Cc3ccco3)nn2)CCS(=O)(=O)N1Cc1ccc(-c2ccc(F)nc2)cc1 (centres undefined)	·	23µM*	·	?	·	-6%
CC(C)COC(=O)N1CCN(S(=O)(=O)c2ccc3c(c2)CCC3)CC1	-3%	?	3%	?	-1%	4%
SMILES	TDP1 block	TDP1 cell noCPT	VDR inh	TDP1 cell CPT	KAT2A inh	PLK1 PBD block
O=C(Nc1c(-c2ccc3c(c2)OCO3)[nH][nH]c1=O)c1cccc(C(F)(F)F)c1	·	?	·	-8%	·	-13%
N#Cc1cc(C(=O)c2cc(Cl)ccc2O)cn(-c2ccccc2)c1=O	3%	1%	-8%	19%	0%	0%
CCN(c1ccccc1)c1cc2ccccc2c(=O)[nH]1	2%	?	?	?	-13%	30µM*
COc1cccc2cc(-c3cc(=O)oc4cc(C)c(OCC(C)=O)cc34)oc12	0%	-27%	-17%	?	1%	17µM*
O=C(NCCc1ccccc1)NC1CCCCC1	0%	-1%	-3%	1%	-4%	4%
CSc1ccc(CN2CCC2(C)C(=O)NC2CCN(Cc3ccccc3)CC2)cc1 (centres undefined)	·	18µM*	·	26µM*	·	0%
Cc1cc(N2CCCCC2)nc(N2CCCCC2)n1	1%	?	-14%	?	-10%	-4%
COc1ccc(C2C3=C(CC(C)(C)CC3=O)Nc3c2c(=O)n(C)c(=O)n3C)cc1OC (centres undefined)	1%	?	?	?	-11%	12µM*
CCOc1ccc(-c2ccc(NS(=O)(=O)c3ccc(C)cc3)cc2)nn1	3%	?	14%	16µM*	-5%	·
CCc1ccc(-n2c(SCc3cccc(F)c3)nc3[nH]ncc3c2=O)cc1	9%	16µM*	5%	21µM*	-11%	·
N#CCCN1CCCN(CCC#N)CCN(CCC#N)CCCN(CCC#N)CC1	·	9%	1%	28%	-6%	-3%
Cn1nc(C(C)(C)C)cc1C(=O)N1CCCCC1c1cc(C(=O)Nc2ccccc2)no1 (centres undefined)	·	23µM*	·	21µM*	·	-6%
CN(C(=O)c1cc2ccccc2o1)c1c(N)n(Cc2ccccc2)c(=O)[nH]c1=O	1%	-1%	-15%	?	-15%	-19%
COc1ccc(-c2cn3nc(N4CCC(C(=O)Nc5cc(Cl)ccc5C)CC4)sc3n2)cc1	4%	?	6%	?	-5%	·
CNc1nc(SC(C)C(=O)Nc2ccc(Cl)c(Cl)c2)nc(N2CCOCC2)n1 (centres undefined)	8%	-33%	?	?	-1%	-9%
